D1 ag – human D1 receptor agonism | P21728 | HEK293 T-REx D1 cells, calcium flux, agonist mode | activation, % at 2 µM | 360,000 tested, 1% active | AID 504660; in the data active means activation above about 30%; further: 0% is about no effect
Target sequence (P21728 whole entry, looked up): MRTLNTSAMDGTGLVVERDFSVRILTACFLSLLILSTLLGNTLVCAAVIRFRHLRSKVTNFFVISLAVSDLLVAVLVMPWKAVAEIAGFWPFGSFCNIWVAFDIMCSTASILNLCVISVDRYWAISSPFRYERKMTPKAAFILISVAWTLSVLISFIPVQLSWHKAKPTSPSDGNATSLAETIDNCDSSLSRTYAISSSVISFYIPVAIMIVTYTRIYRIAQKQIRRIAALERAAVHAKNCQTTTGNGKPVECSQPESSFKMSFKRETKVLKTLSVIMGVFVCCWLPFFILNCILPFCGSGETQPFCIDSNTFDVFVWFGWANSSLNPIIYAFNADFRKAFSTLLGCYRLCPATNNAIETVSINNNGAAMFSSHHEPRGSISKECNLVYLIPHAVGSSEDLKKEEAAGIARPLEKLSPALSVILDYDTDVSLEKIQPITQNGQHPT
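Tetracycline-induced HEK293 TREx D1 cells, force-coupled to calcium signalling, were dye-loaded with a no-wash calcium kit. Compound was pin-added after a 10 s baseline. Fluorescence was read kinetically at 1 cycle/s for 180 s, with calcium rises flagged as agonism.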
D1 PAM – enhances dopamine response at the human D1 receptor | P21728 | 360,000 tested, 0.036% active | potentiation, % at 10 µM | HEK293 TREx D1 cells, calcium flux, dopamine EC20 potentiation; in the data active means potentiation above about 30%; further: 0% is about no effect
D3 ag – activates the human D3 dopamine receptor; P35462; D3R DiscoveRx beta-arrestin cells, luminescence, 90 min; max activation, %; 410,000 tested, 0.58% active; in the data active means max activation above about 30%; further: 0% is about no effect
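Agonist-mode cell screen: cells plated at 1500/well and incubated overnight at 37 °C, then exposed to library compounds for 90 min at 37 °C. Detection reagent was added for 30–60 min at room temperature, and luminescence was read.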
D3 antag – antagonists of human D3 dopamine receptor; P35462; D3R cells, DiscoveRx beta-arrestin luminescence, antagonist mode; stronger effect = lower value; max response, negative = inhibition, %; 360,000 tested, 2.5% active; AID 652054; in the data active means max response below about -50%; further: on the % scale 0 is the no-effect control and ±100 the full control effect
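Cells expressing the human receptor were seeded at 1500 cells/well, incubated overnight at 37 degrees C in 5% CO2, then exposed to library compounds with dopamine controls for 90 minutes at 37 degrees C before luminescent detection.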
D1 antag – blocks dopamine activation of the human D1 receptor. P21728. HEK293 TREx D1 cells, calcium flux, dopamine EC80; stronger effect = lower value. activity change, negative = inhibition, % at 10 µM. 360,000 tested, 3.2% active. AID 504652; in the data active means activity change below about -30%; further: on the % scale 0 is the no-effect control and ±100 the full control effect
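After overnight tetracycline induction at 30 C, force-coupled D1 HEK293 cells took up a no-wash calcium dye at room temperature. Compounds were added and monitored 180 s, and the response to EC80 dopamine was then recorded.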
Numbers without * were called inactive; ? = inconclusive; . = not tested or not shown; ! = not active in a repeat. A selection: hits, their analogues and other compounds. The true share with any hit is near 6.1%.

SMILES	D1 ag	D1 PAM	D3 ag	D3 antag	D1 antag
O=C(/C=C/c1cccs1)N1CCC2(CC1)Oc1ccc(Cl)cc1C(=O)C21CC(c2cccnc2)=NO1 (centres undefined)	4	8	37*	80	-25
Cc1ccc2c(CC(=O)Nc3ccc(S(=O)(=O)N4CCCCC4C)cc3)coc2c1 (centres undefined)	7	2	1	.	4
COc1ccc(/C=C(/NC(=O)c2ccccc2)C(=O)N2CCCCC2)cc1OC	72*	4	-7	-12	0
C=CCN1C2CCCC1CC(NC(=O)Nc1cc(C)cc(C)c1)C2 (centres undefined)	5	-6	-2	-10	-7
Cc1ccc(-n2c(-c3ccccc3)c[nH]c2=S)cc1	1	1	41*	0	8
Cc1cc2ccccc2c(=O)n1CC(=O)NCC(=O)N1CCN(c2ccccc2)CC1	0	0	-8	-52*	33
COc1cc(OC)cc(C(=O)N2CCN(C(=O)c3cccnc3)CC2)c1	3	-3	2	6	-11
COc1ccc(-c2noc(-c3ccc(NC4CCCCC4)c([N+](=O)[O-])c3)n2)cc1	1	6	1	.	1
COc1cc(-c2cc(-c3nnco3)c3ccccc3n2)cc(OC)c1OC	1	-10	1	16	-96*
COc1cc(-c2cc3n(C)c(C)c(CCC(=O)O)c(=O)n3n2)cc(OC)c1OC	0	6	0	.	-19
CC(C)N(CCNCC(O)COc1ccc(C(C)(C)c2ccccc2)cc1)C(C)C (centres undefined)	63*	-3	18	-1	-18
CN1CCC(OC2c3ccccc3CCc3ccccc32)CC1	.	.	-2	-99*	.
O=S1(=O)C=C(Sc2nc3cc(Cl)ccc3o2)c2ccccc21	7	1	-16	-77*	-2
COc1cccc(NC(=O)Nc2cc(C(=O)O)ccc2N2CC3CC(C2)c2cccc(=O)n2C3)c1 (centres undefined)	1	-3	-9	8	-13
COC(=O)Nc1ncc(CN2CCC(c3ccccc3)CC2)s1	1	-2	10	-54*	1
Cc1ccc(C)c(N2CCN(C(=O)C(Cc3ccccc3)n3cccc3)CC2)c1 (centres undefined)	6	.	-6	-19	-53*
Cc1ccc2cc(CN(CC3CCCO3)C(=O)c3cccs3)c(=O)[nH]c2c1 (centres undefined)	0	-7	3	8	10
CC(C)n1cc(CN2CCCC(CNS(=O)(=O)c3cccc4cccnc34)C2)cn1 (centres undefined)	1	-10	-20	-14	-49*
Cn1c(SCC(=O)N2c3ccccc3CCc3ccccc32)nnc1-c1ccc(O)cc1	6	8	-6	-14	6
Cc1cc(C)cc(OCC(=O)Nc2ccc(N3CCN(C(=O)c4ccco4)CC3)cc2)c1	9	-2	37*	28	-8
CN(C)c1nc(N/N=C/c2ccccc2O)nc(Nc2ccc(F)cc2)n1	4	4	-36	-85*	-19
CCc1nnc(N/N=C\c2ccc(OC(C)=O)c(OC)c2)n1N	1	0	-3	1	5
O=C(O)c1ccc2c(c1)C(=O)N([C@H](Cc1ccc3ccccc3c1)C(=O)O)C2=O	2	4	.	.	-7
NNC(=O)CN1C(c2ccccc2)=Nc2ccc(Br)cc2C1c1ccccc1 (centres undefined)	4	-1	-11	-18	19
Cc1cc(C)n2cc(CSc3nc4cc(Cl)ccc4o3)nc2n1	1	-1	-1	-51*	3
SMILES	D1 ag	D1 PAM	D3 ag	D3 antag	D1 antag
Cc1cc(C)n(S(=O)(=O)c2cc(C)c(C)cc2C)n1	1	-12	-3	12	-31*
Cc1ccc(OCc2cc(C(=O)N(C)C3CCCc4ccccc43)no2)cc1C (centres undefined)	.	.	2	-6	.
CCCCNc1c(-c2ccc(-c3cccc(Cl)c3)cc2)nc2ccccn12	6	-3	63*	83	-12
CCOC(=O)CCc1ccc(NC(=O)/C=C/c2ccc([N+](=O)[O-])o2)cc1	.	.	-17	1	.
O=C(Nc1ccc(Br)cc1)Nc1ccccc1Cl	11	-3	2	34	-41*
Cc1ccc(C)c(NC(=O)CCCn2nc(C)c3sc4ccccc4c3c2=O)c1	1	-2	-3	.	-6
COC(=O)c1sccc1NC(=O)COc1ccc(C)cc1	2	4	-3	-75*	3
Cc1cccc(N2CC(C)Cn3c2nc2c3c(=O)n(CC(=O)O)c(=O)n2C)c1 (centres undefined)	0	1	-13	.	7
COc1ccc(CNC(=O)C(=O)Nc2ccc(OC)cc2OC)cc1	-1	0	7	.	4
O=C(O)CC(CCc1ccccc1)OC1OC(CO)C(O)C(O)C1O (centres undefined)	0	-9	33*	0	3
COc1cccc(NC(=O)CCC(=O)Nc2cccc(OC)c2)c1	5	-1	1	-4	-31*
CN1CCN(C(=O)CCN2C(=O)/C(=C\c3ccc(F)cc3)SC2=S)CC1	.	.	-4	-7	.
COc1ccc(NS(=O)(=O)c2cccs2)c(OC)c1	1	5	1	32	0
CCCCCCSc1cc(-c2nc3ccc(C)cn3c2NCc2ccccc2)ccc1OC	0	13	62*!	40	13
Cc1ccc(Cc2c(-c3ccc(C#N)cc3)nc3ccc(Cl)cn23)cc1	.	.	3	24	.
Cc1ccc2c(c1)C(CCN)C(=O)N2Cc1ccccc1 (centres undefined)	7	-5	-30	-106*	-6
CCOc1ccc(CCN2C(=O)C(=O)N([C@@H](CC(C)C)CN3CCC[C@@H]3CN3C(=O)C(=O)NC[C@@H]3CC(C)C)C[C@@H]2Cc2ccccc2)cc1	.	.	-3	-16	.
COc1ccc([C@H]2CN(c3ccc(OC)cc3)C(=O)[C@@H]2CC(=O)Nc2ccc(Br)cc2)cc1	.	.	0	22	.
CCCCOc1ccc(N2CC(C(=O)NCc3ccco3)CC2=O)cc1 (centres undefined)	0	4	-1	-5	2
C[C@H](CO)N1C[C@H](C)[C@H](CN(C)C(=O)Nc2cccc(C(F)(F)F)c2)OCc2cnnn2CCCC1=O	.	.	-13	-14	.
COc1ccc(-c2nnc(SCC(=O)N3CCC(Cc4ccccc4)CC3)o2)cc1OC	-1	3	38*	49	6
Cc1ccccc1NC(=S)N(CCN1CCCCCC1)Cc1cccs1	1	-5	-22	?	-16
Cc1ccccc1NCC(=O)N/N=C/c1ccc([N+](=O)[O-])cc1	3	0	-3	-13	-43*
O=C(COc1ccccc1)Nc1cccc(-c2ccc(N3CCOCC3)nn2)c1	1	2	2	21	-73*
Cc1ccc(N2CC(NS(=O)(=O)c3cccnc3)CC2=O)cc1C (centres undefined)	-1	-2	0	9	-1
Cc1nc(-c2cccnc2)sc1CCNS(=O)(=O)c1ccc(F)cc1	2	-4	-14	.	-9
